Tb PYK inh: blocks Trypanosoma brucei pyruvate kinase. AID 624173. TbPYK enzyme, Kinase-Glo Plus ATP luminescence, 45 min. hit rate 0.12% among 410,000. Q57TT1. Potency, µM (series often up to 76.8 µM), for inactives: at the highest dose activity, negative = inhibition, most hits filed as inhibitors; also: % is scaled to controls: 0 for no effect and ±100 for the full control effect; nearly all actives have a fitted effect of over 50% in size
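Readout: single end-point luminescence (Kinase-Glo Plus, 10 min). Reaction conditions were TbPYK/substrate plus 130 uM ADP, 45 min at RT, pH 7.2 TEA buffer. No-enzyme wells served as controls, and data were normalized before concentration-response fitting.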
SARS PLP yeast: inhibitors of SARS-CoV papain-like protease in yeast | S. cerevisiae expressing SARS-CoV PLpro, growth rescue | Potency, µM (doses to about 32.9 µM), inactives show at the top dose activity, positive = growth rescue, actives largely listed as activators | hit rate 0.19% among 330,000 | AID 485353; calls by dose curve; also: 0% is about no effect; nearly all actives have a fitted effect of over 55% in size
Sm TGR block: blocks Schistosoma mansoni thioredoxin glutathione reductase. Potency, µM (highest dose often 114 µM), for inactives: at the top dose activity change, negative = inhibition, usual class: inhibitors. purified TGR, DTNB reduction, TNB absorbance 405 nm. hit rate 3% among 360,000; also: % is scaled to controls: 0 for no effect and ±100 for the full control effect; nearly all actives have a fitted effect of over 60% in size
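TGR 20 nM + NADPH 100 uM (dispensed conc.), cpd preinc 15 min RT; start with NADPH (500 uM addition) then DTNB (15 mM addition). Kinetic TNB absorbance, 405 nm filter. Four-parameter Hill fit across titration.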
AmpC inh no detg: inhibitors of E. coli AmpC beta-lactamase without detergent; P00811; hit rate 0.52% among 330,000; Potency, µM (titrated, usually from 57.1 µM), without a hit: top-dose activity change, negative = inhibition, hits mostly inhibitors; AmpC nitrocefin hydrolysis, absorbance 480 nm, 0.0001% Triton;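 also: plate controls were no compound for no effect and no enzyme for full effect; nearly all actives have a fitted effect of over 20% in size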
Target sequence (P00811 whole entry, looked up): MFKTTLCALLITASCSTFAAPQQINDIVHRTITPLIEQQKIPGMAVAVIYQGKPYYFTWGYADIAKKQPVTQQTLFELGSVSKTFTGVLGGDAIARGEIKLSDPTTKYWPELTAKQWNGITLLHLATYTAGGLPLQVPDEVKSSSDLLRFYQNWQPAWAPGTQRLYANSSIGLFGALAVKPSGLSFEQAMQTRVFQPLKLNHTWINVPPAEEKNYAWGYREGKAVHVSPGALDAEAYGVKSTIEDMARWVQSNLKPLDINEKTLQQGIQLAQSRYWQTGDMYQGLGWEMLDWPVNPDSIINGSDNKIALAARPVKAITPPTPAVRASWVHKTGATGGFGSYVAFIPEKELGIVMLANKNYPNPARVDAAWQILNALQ
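20 mM phosphate pH 7.0 + 0.01% (detergent screen) or 0.0001% Triton X-100; 5.3 nM AmpC reagent; cpd preinc 15 min RT; nitrocefin (800 uM stock) to start; A480 q20 s × 4 min; Activity was normalised to no-enzyme and no-compound control wells.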
AmpC detergent: blocks E. coli AmpC beta-lactamase in detergent assay; Potency, µM (highest dose often 114 µM), without a hit: at the top dose activity change, negative = inhibition, most hits filed as inhibitors; P00811; AmpC hydrolysis of nitrocefin, absorbance 480 nm, 0.01% Triton; AID 485294; hit rate 0.041% among 370,000;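 also: 0% = no-compound wells and -100% = no-enzyme wells; nearly all actives have a fitted effect of over 25% in size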
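AmpC (5.3 nM in the dispensed reagent) in 20 mM phosphate pH 7.0 with 0.01% (detergent screen) or 0.0001% Triton X-100 was preincubated with compounds for 15 min at room temperature. Nitrocefin was then added from an 800 uM solution, and hydrolysis was followed at 480 nm.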
RE007 growth inh: less growth of the S. pombe RE007 Vpr strain; S. pombe RE007 Vpr strain, BacTiter-Glo ATP luminescence, 24 h; AID 651644; hit rate 0.21% among 360,000; Potency, µM (top dose mostly 92.2 µM), for the others: at the highest dose activity change, negative = less growth, hits mostly inhibitors; active = well fitted falling curve with a large enough effect; inconclusive = small, poorly fitted or top-dose-only effect; inactive = no such curve, though single readings can be large or run the other way; also: % is scaled to controls: 0 for no effect and ±100 for the full control effect; nearly all actives have a fitted effect of over 50% in size
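Fission yeast strain RE007, carrying one chromosomally integrated HIV-1 vpr copy, was seeded at OD 0.01 in PMG+AL medium with 23 nL pinned compound. After 24 h at 30 °C and 99% humidity, viability was read by BacTiter-Glo luminescence.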
Starred values were filed as active, the others as inactive; ? = inconclusive; · = not tested or not shown. The list is not random: actives were taken first. Their share in the collection is about 3.3%. Unless noted, calls follow the shape of the dose curve; as a rule, active = well fitted curve in the direction sought with a large enough effect; inconclusive = small, poorly fitted or top-dose-only effect, or another doubt; inactive = no such curve, though single readings can be large; an effect the other way counts as inactive or inconclusive. Potency is read from the fitted curve at half-maximal effect.

SMILES	Tb PYK inh	SARS PLP yeast	Sm TGR block	AmpC inh no detg	AmpC detergent	RE007 growth inh
COc1cc(-c2nc(Cn3nnc(C(=O)Nc4ccccc4C)c3C)c(C)o2)cc(OC)c1OC	-9.6%	·	4.9%	·	21.0%	·
CCn1c(SCC(=O)c2ccc(F)cc2)nnc1-c1ccoc1C	-9.5%	-3.6%	39.8µM*	-3.7%	?	-0.7%
COc1ccc(OC)c(CCNC(=O)c2cnn(-c3ccccc3Cl)c2C2CCN(C(=O)OC(C)(C)C)CC2)c1	-0.3%	·	9.3%	·	11.0%	·
CC(=O)Nc1ccc(NS(=O)(=O)c2ccccc2)c2ccccc12	4.1%	-3.3%	0.3%	-17.0%	0.1%	2.1%
Cc1cccc(NCc2nnc3n2CCCCC3)c1C	-9.7%	·	6.2%	·	3.3%	·
Cc1ccc(C(CC(=O)N2CCOCC2)c2ccco2)cc1 (stereo not drawn)	-27.7%	6.7%	28.2µM*	42.8%	-17.2%	39.5%
CNS(=O)(=O)c1cccc(C(=O)OCc2cc(C(C)=O)ccc2OC)c1	-6.9%	-4.4%	2.82µM*	-23.4%	-2.2%	-0.5%
C/C(CC(=O)Nc1ccc(N(C)C)cc1)=N\NC(=O)c1ccccn1	2.0%	-9.7%	?	-4.2%	-11.5%	-4.3%
CSc1cccc(NC(=O)C2CCN(S(=O)(=O)c3ccc4[nH]c(=O)ccc4c3)CC2)c1	0.0%	·	-4.9%	·	2.2%	·
Cc1ccc(S(=O)(=O)n2nc(OC(=O)c3ccccc3C)cc2N)cc1	0.2%	3.7%	-8.1%	31.6µM*	-14.5%	-3.1%
O=[N+]([O-])c1ccccc1CCl	2.6%	-12.5%	39.8µM*	-13.5%	-3.1%	-6.6%
CCOc1ccc(OCC(=O)Nc2c(C(=O)Nc3ccc(C)cc3)oc3ccccc23)cc1	7.5%	·	-3.3%	·	-1.6%	·
COc1ccccc1-c1nn(CCC(=O)Nc2ccc(C)cc2)c2nc(C)cc(C)c12	3.3%	·	-3.6%	·	22.6%	·
CN(C)c1ccc(/C=C2/C(=O)NC(=O)N(Cc3ccco3)C2=O)cc1	-23.1%	-1.7%	?	-15.1%	-12.1%	4.2%
CCOC(=O)C1=C(O)/C(=C\c2cc(C)n(-c3ccccc3F)c2C)N=C1C	3.9%	2.1%	25.1µM*	-21.7%	?	-14.3%
O=C1OC(NC(=O)c2ccccc2)C(n2cc(CO)nn2)=C1Cl (stereo not drawn)	-7.8%	1.3%	0.794µM*	-33.8%	?	12.7%
CCOC(=O)c1c(NC(=O)c2cc(=O)c3cc(C)cc(C)c3o2)sc(C)c1C	2.1%	·	-1.3%	·	4.5%	·
CCOC(=O)c1ccc(N2C(=O)CC(N3CC=C(c4ccc(F)cc4)CC3)C2=O)cc1 (stereo not drawn)	4.3%	-22.7%	5.62µM*	-0.5%	1.3%	?
O=C(CC1C(=O)NCCN1Cc1ccccc1C(F)(F)F)NC1CCCCCC1 (stereo not drawn)	-3.7%	-21.1%	25.1µM*	55.1%	?	7.9%
CCOC(=O)c1ccc(NC(=O)CS(=O)(=O)Cc2nc(-c3ccc(C)cc3)oc2C)cc1	-4.3%	·	-28.9%	·	-4.0%	·
CC(CNC(=O)c1cc(-c2ccccc2)n[nH]1)c1ccccc1 (stereo not drawn)	-4.0%	·	-5.2%	·	-1.2%	·
Cc1ccc2oc(=O)n(CCCOc3ccc(Cl)cc3)c2c1	-3.4%	·	-1.0%	·	-5.7%	·
COc1ccc(C(C)=O)cc1COC(=O)c1cnc(Cl)c(Cl)c1	-1.3%	-2.9%	1.41µM*	-10.6%	-3.6%	-18.4%
CCOC(=O)c1c(C)oc2c1c(C=NCCC(=O)O)c(O)c1ccccc12	-1.6%	2.6%	-10.0%	14.3%	-7.0%	-4.9%
COc1cc(/C=C2\SC(c3ccc(C)cc3)=NC2=O)cc(OC)c1O	?	-5.6%	-25.7%	9.4%	6.8%	-11.0%
SMILES	Tb PYK inh	SARS PLP yeast	Sm TGR block	AmpC inh no detg	AmpC detergent	RE007 growth inh
N#CC(C#N)=Cc1ccc(N2CCOCC2)cc1	-1.7%	7.0%	3.16µM*	-24.5%	5.0%	9.7%
O=C(O)c1ccc2nc3c(nc2c1)-c1ccccc1C3=O	31.6µM*	-1.5%	10.1%	-6.2%	-5.5%	-15.2%
O=C(CC1C(=O)NCCN1Cc1ccccc1C(F)(F)F)NC1CCCCC1 (stereo not drawn)	0.6%	2.2%	39.8µM*	60.2%	-12.6%	2.4%
Cc1ccc(NC(=O)c2cc(S(=O)(=O)N3CCC(C)CC3)cn2C)cc1Cl	5.7%	·	7.1%	·	11.4%	·
Cc1sc(NC(=O)c2ccco2)c(C(c2cccnc2)N2CCC(C)CC2)c1C (stereo not drawn)	-2.5%	-26.6%	17.8µM*	19.4%	-0.8%	-18.7%
COc1ccc(-c2cc(CNS(=O)(=O)c3ccc(NC(C)=O)cc3)on2)cc1	-1.1%	-0.5%	5.4%	-20.0%	?	-10.8%
C=CCc1ccccc1OCC(O)CNC (stereo not drawn)	3.8%	-3.8%	25.1µM*	-6.7%	?	-2.2%
CCCCCCCCCCCCCCCCn1cc[n+](CC(C)=O)c1	-3.7%	1.3%	6.5%	-8.4%	3.0%	31.6µM*
CS(=O)(=O)N(CC(=O)Nc1ccc2c(c1)OCO2)Cc1ccc(Cl)cc1	-9.8%	-0.6%	-3.0%	0.282µM*	1.5%	-0.8%
Cc1cccc(CC(=O)NCc2nc3cccnc3n2Cc2ccc(F)cc2)c1	-0.8%	·	-0.4%	·	-6.5%	·
CCCc1ccc(/C=C2\C(=O)c3ccccc3C(O)=C2C(=O)OCC)cc1	·	-28.5%	8.91µM*	17.8µM*	?	·
Cc1ccccc1C(=O)Nc1ccc2nc(Nc3cccc(C(F)(F)F)c3)cc(C)c2c1	6.5%	·	1.3%	·	-2.9%	·
Cn1c(=O)c2c([nH]c(=S)n2Cc2ccc(Cl)cc2)n(C)c1=O	3.55µM*	-6.1%	6.7%	-18.7%	-6.7%	8.9%
Cc1ccccc1NC(=O)CS(=O)(=O)c1cccc2nsnc12	-0.6%	·	-12.2%	·	0.5%	·
O=C(Nc1ccc2c(c1)OCO2)c1noc2c1CCCC2	-10.6%	0.8%	-4.0%	-16.3%	-9.9%	5.01µM*
COc1ccccc1OCc1nc(C#N)c(NCc2ccco2)o1	-2.0%	-4.6%	39.8µM*	-20.0%	9.9%	6.5%

Compound activity deposited in PubChem BioAssay by National Center for Advancing Translational Sciences (NCATS).
